Measurements from PubChem BioAssay AID1918 (Vanderbilt High Throughput Screening Facility, 2009).
About 2,500 (1.9%) of roughly 130,000 compounds were called active. This excerpt belongs to a sample that is enriched for actives. A number with no mark means an inactive call.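 Rule for the calls: active = signal ratio slope over the read window, or its plate-corrected B-score, at least 3 SD from the plate mean, either direction; inactive = the rest.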

target: ATP-sensitive inward rectifier potassium channel 1 (Homo sapiens) (UniProt P48048); assay: ROMK potassium channel modulators, primary screen, cell-based, thallium flux, MLSMR library (AID 1918); details: Tet-inducible ROMK, thallium flux fluorescence; at 10 µM; actives lie on both sides;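 note: B-score of the F/F0 ratio slope over 7 to 12 s after thallium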
Sequence (P48048 whole entry, looked up): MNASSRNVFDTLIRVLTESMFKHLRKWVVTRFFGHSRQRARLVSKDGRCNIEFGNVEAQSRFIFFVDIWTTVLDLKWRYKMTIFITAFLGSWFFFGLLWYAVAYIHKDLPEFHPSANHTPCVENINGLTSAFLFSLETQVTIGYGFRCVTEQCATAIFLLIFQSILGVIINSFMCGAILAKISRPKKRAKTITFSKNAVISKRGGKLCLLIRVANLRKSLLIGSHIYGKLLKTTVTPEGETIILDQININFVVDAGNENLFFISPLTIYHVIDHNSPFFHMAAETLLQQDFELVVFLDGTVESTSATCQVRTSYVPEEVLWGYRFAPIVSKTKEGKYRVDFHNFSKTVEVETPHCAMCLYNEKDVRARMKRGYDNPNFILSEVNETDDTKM

Which B-score does the source give for O=C(CN1CCN(S(=O)(=O)/C=C/c2ccccc2)CC1)Nc1ccc(N2CCOCC2)cc1 here?
The B-score was 1.12.

How did the B-score turn out when CC(=O)Nc1ccc(S(=O)(=O)N(C)c2ccc(OCC(=O)OCC(=O)N3CCCCC3)cc2)cc1 was run?
The B-score was 0.712.

With O=C(COC(=O)c1cnccn1)Nc1cccc2ccccc12 as the compound, how does the B-score read?
Its B-score is 0.345.

With CCS(=O)(=O)C1=NSC2=NC(=O)/C(=C\c3cc(C)n(-c4cccc(OC)c4)c3C)C(=N)N21 as the compound, how does the B-score read?
Its B-score is 1.02.

Which B-score does the source give for C=CCn1c(COc2ccc(F)cc2)nnc1SCC(=O)Nc1cccc(S(N)(=O)=O)c1 here?
The B-score was 0.118.

With CCOC(=O)c1sc(=S)n2c1[nH]c(=O)c1ccc(C(=O)OC)cc12 as the compound, how does the B-score read?
The B-score was 6.64 (active).

For Cc1cccc(Oc2c([N+](=O)[O-])c(=O)n(C)c3ccccc23)c1, which B-score is on record?
Its B-score is -2.67 (active).

Which B-score does the source give for COc1ccc(Br)cc1/C=N/NC(=O)c1cccc(S(=O)(=O)N2CCOCC2)c1 here?
Its B-score is -0.0649.

With CNC(=O)/C(C#N)=C/c1c(F)cccc1Cl as the compound, how does the B-score read?
Its B-score is -5.65 (active).

With CN(C)/C=C(/C(=O)c1ccccc1Cl)S(C)(=O)=O as the compound, how does the B-score read?
The B-score was 0.383.

How did the B-score turn out when O=C1Nc2ccc(Br)cc2/C1=N/N=C/C1=C(N2CCOCC2)C(=C\c2ccccc2)/CC1 was run?
The B-score was 1.2.

Which B-score does the source give for CC1CCN(C(=S)c2cccc(O)c2)CC1 here?
The B-score was 0.17.

How did the B-score turn out when COC(=O)Cc1nc2ccccc2[nH]1 was run?
Its B-score is -0.0215.

With COc1cc2c(cc1OC)CN(C(=O)c1cc(=O)c3ccccc3o1)CC2 as the compound, how does the B-score read?
The B-score was 2.64.

Which B-score does the source give for COc1ccc(CCNC(=O)CCCCn2c(=O)[nH]c3ccccc3c2=O)cc1OC here?
The B-score was 0.342.

Which B-score does the source give for CCn1c(/C=C/Nc2ccccc2)[n+](CC)c2ccc(C(=O)OCC(F)(F)F)cc21 here?
The B-score was -3.51 (active).

Which B-score does the source give for O=c1c2cc3c(=O)n(CC4CCCO4)c(=O)c3cc2c(=O)n1CC1CCCO1 (configuration not stated) here?
Its B-score is 1.28.

For CC(=O)n1c(C=Nc2ccccc2)c(O)c2ccccc21, which B-score is on record?
The B-score was -1.73.

Which B-score does the source give for CC(C)CN(CC(C)C)CC(O)CN(c1ccccc1)S(=O)(=O)c1ccccc1[N+](=O)[O-] (configuration not stated) here?
Its B-score is -2.88 (active).

How did the B-score turn out when COc1ccccc1CC(NC(C)=O)C(=O)NC1CCN(C(=O)Nc2ccccc2Cl)CC1 (configuration not stated) was run?
The B-score was -0.0342.

COc1ccc2[nH]c(=O)c(CN(Cc3nnnn3CCc3ccccc3)CC3CCCO3)cc2c1 (configuration not stated) was tested. Which B-score did it give?
Its B-score is -1.17.

CCC(C)NC(=O)Cn1nc(C(F)(F)F)c2c1CCC2 (configuration not stated) was tested. Which B-score did it give?
The B-score was -0.0332.

With O=C1C2C3C=CC(C3)C2C(=O)N1c1ccc(-c2nc3ccccc3c(=O)o2)cc1 (configuration not stated) as the compound, how does the B-score read?
The B-score was -0.106.

For CC(C(=O)NC1CCCC1)N(c1ccc(Oc2ccccc2)cc1)S(C)(=O)=O (configuration not stated), which B-score is on record?
Its B-score is -3.71 (active).

For O=C(CCS(=O)(=O)Cc1ccccc1)Nc1ccc2c(c1)OCCO2, which B-score is on record?
The B-score was 0.0737.

For O=S(=O)(c1ccccc1)N(CC(O)CN1CCCCC1)c1ccccc1 (configuration not stated), which B-score is on record?
The B-score was -0.476.

How did the B-score turn out when CCc1cc2c(=O)c(-c3ccc(F)cc3)c(C(F)(F)F)oc2cc1OCC(=O)O was run?
Its B-score is -0.413.
